The nature of assay [1]: small molecules captured by biotinylated probe aFSTL3 – biochemical, small-molecule microarray, fluorescence 635/667, stem cell growth factor project, primary screen (AID 1064).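 Note: measures binding of the biotinylated anti-FSTL3 antibody to printed compounds.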 The note with it: higher = more signal.
Assay [2] can be described thus: binders from COS7 lysate, DM2A8 probe, primary screen, torsin A project, cell lysate, small-molecule microarray, fluorescence 635/667 (AID 1065). The note with it: higher = more signal, COS7 lysate expressing mutant human TOR1A.
Assay [3] in a line: small molecules captured by biotinylated probe aFGF2 – biochemical, small-molecule microarray, fluorescence 635/667, stem cell growth factor project, primary screen (AID 1067).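 Note: measures binding of biotinylated aFGF2 protein to printed compounds on slides; z-score merges feature fluorescence and signal-to-noise across triplicate slides.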 The note with it: higher = more signal.
Assay [4] can be described thus: small molecules captured by biotinylated probe aFGF10 – biochemical, small-molecule microarray, fluorescence 635/667, stem cell growth factor project, primary screen (AID 1071).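 Note: score merges 667 nm spot intensity and signal to noise from triplicate slides.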 The note with it: higher = more signal.
The target of assay [5] is Neurogenic locus notch homolog protein 2 (Homo sapiens) (UniProt Q04721). Nature of the assay: small molecules binding Notch2 protein – biochemical, small-molecule microarray, 635 nm fluorescence, stem cell growth factors, primary screen (AID 1073). To be noted: higher = more signal.
The target of assay [6] is Pro-neuregulin-1, membrane-bound isoform (Homo sapiens) (UniProt Q02297). Nature of the assay: small molecules binding neuregulin-1 protein – biochemical, small-molecule microarray, fluorescence 635/667, psychiatric disease protein project, primary screen (AID 1075).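 Note: score combines 667 nm spot fluorescence with signal to noise.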 The note with it: NRG1 binding, 635 nm fluorescence, higher = more signal.
Assay [7] concerns Neuregulin-1 EGF-like domain. The experiment in a line: small molecules binding NRG1 EGF domain – biochemical, small-molecule microarray, 635 nm fluorescence, primary screen (AID 1081).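 Note: binding of the protein to compounds printed on small-molecule microarray slides.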 The note with it: higher = more signal.
Assay [8] can be described thus: FRG1 expression reporter modulators in myotubes – cell-based, C2C12 myotubes, firefly/Renilla luciferase, luminescence, FRG1 inhibition for FSHD, primary screen (AID 1084). To be noted: FRG1 promoter luciferase, higher = more signal, called active from +8 up or from −8 down.
Assay [9] is described as follows: small molecules captured by biotinylated probe aFST – biochemical, small-molecule microarray, fluorescence 635/667, stem cell growth factor project, primary screen (AID 1086).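 Note: score merges 667 nm fluorescence with signal-to-noise of each printed compound spot.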 To be noted: higher = more signal.
Assay [10] in a line: binders of probe aHhip on microarray, primary screen, stem cell growth factor project, biochemical, small-molecule microarray, fluorescence 635/667 (AID 1087).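 Note: score merges spot fluorescence at 667nm with spot signal to noise ratio.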 The note with it: higher = more signal.
Assay [11] concerns PRMT1 (protein arginine N-methyltransferase 1). The experiment in a line: small molecules binding arginine methyltransferase PRMT1 – biochemical, small-molecule microarray, 635 nm fluorescence, primary screen (AID 1088).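 Note: binding of Prmt1 protein to compounds spotted on small-molecule microarray slides.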 The note with it: higher = more signal.
The nature of assay [12]: growth effects on S. cerevisiae YJM789 – YJM789 clinical isolate, OD600, 24 h, basal, primary screen (AID 1089).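 Note: growth of clinical yeast isolate S. cerevisiae YJM 789 seeded 1000 cells per well; test concentration not given here.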 The note with it: higher = more signal, called active from +8 up or from −8 down.
Assay [13] can be described thus: S. pombe growth modifiers, basal conditions – strain 972, OD600, 24 h, no modulator, primary screen (AID 1090).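 Note: basal condition with compound alone and no growth modifier present; test concentration not given here.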 To be noted: S. pombe 972 growth, higher = more signal, called active from +8 up or from −8 down.
Assay [14] can be described thus: budding yeast growth modifiers under rapamycin – strain BY4716, OD600, 96 h, primary screen (AID 1091). Note: test concentration not given here. The note with it: S. cerevisiae BY4716 + rapamycin, higher = more signal, called active from +8 up or from −8 down.
The target in assay [15] is Torsin-1A-interacting protein 2 (Homo sapiens) (UniProt Q8NFQ8). Nature of the assay: small molecules binding lysate-expressed LULL1 – cell lysate, human LULL1 lysate, 635/667 nm fluorescence, primary screen (AID 1092).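 Note: probe is lysate of COS7 cells overexpressing human LULL1; score merges per-feature 667 nm fluorescence with signal-to-noise.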 The note with it: small-molecule microarray, hLULL1 lysate binding, 635 nm fluorescence; higher = more signal.
A short description of assay [16]: optical density change of DRC41 E. coli – strain DRC41, OD650, 24 h, E. coli filamentation project, primary screen (AID 1093).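 Note: MC1000 strain lacking acrAB efflux and sulA so SOS filamentation is blocked; test concentration not given here.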 The note with it: E. coli DRC41 growth, higher = more signal, called active from +8 up or from −8 down.
A short description of assay [17]: probe aLefty2 binding to arrayed compounds – biochemical, biotinylated probe, 635/667 nm fluorescence, primary screen (AID 1094).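 Note: score merges spot fluorescence near 667 nm with spot signal-to-noise ratio.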 To be noted: small-molecule microarray, higher = more signal.
The test system of assay [18] is Noggin (protein binding on small-molecule microarray). Nature of the assay: small molecules binding Noggin protein – biochemical, 635/667 nm fluorescence, primary screen (AID 1095).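 Note: score merges 667 nm feature fluorescence with signal to noise over triplicate slides.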 The note with it: 635 nm fluorescence, higher = more signal.
Assay [19] addresses Neurogenic locus notch homolog protein 3 (Homo sapiens) (UniProt Q9UM47). Nature of the assay: small molecules binding NOTCH3 protein – biochemical, 635/667 nm fluorescence, primary screen (AID 1096). The note with it: small-molecule microarray, 635 nm fluorescence, higher = more signal.
Assay [20] in a line: probe aEGFR binding to arrayed compounds – biochemical, biotinylated probe, 635/667 nm fluorescence, primary screen (AID 1097).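 Note: probe is a biotinylated anti-EGFR antibody binding compounds printed on slides; score combines fluorescence near 667 nm and signal to noise of each spot.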 To be noted: small-molecule microarray, higher = more signal.

Molecules are shown by their SMILES. Active and inactive are the calls of the source.

Data on five compounds can be found in PubChem BioAssay.

Neurogenic locus notch homolog protein 2 (Homo sapiens), sequence (Q04721 whole entry, looked up, canonical isoform): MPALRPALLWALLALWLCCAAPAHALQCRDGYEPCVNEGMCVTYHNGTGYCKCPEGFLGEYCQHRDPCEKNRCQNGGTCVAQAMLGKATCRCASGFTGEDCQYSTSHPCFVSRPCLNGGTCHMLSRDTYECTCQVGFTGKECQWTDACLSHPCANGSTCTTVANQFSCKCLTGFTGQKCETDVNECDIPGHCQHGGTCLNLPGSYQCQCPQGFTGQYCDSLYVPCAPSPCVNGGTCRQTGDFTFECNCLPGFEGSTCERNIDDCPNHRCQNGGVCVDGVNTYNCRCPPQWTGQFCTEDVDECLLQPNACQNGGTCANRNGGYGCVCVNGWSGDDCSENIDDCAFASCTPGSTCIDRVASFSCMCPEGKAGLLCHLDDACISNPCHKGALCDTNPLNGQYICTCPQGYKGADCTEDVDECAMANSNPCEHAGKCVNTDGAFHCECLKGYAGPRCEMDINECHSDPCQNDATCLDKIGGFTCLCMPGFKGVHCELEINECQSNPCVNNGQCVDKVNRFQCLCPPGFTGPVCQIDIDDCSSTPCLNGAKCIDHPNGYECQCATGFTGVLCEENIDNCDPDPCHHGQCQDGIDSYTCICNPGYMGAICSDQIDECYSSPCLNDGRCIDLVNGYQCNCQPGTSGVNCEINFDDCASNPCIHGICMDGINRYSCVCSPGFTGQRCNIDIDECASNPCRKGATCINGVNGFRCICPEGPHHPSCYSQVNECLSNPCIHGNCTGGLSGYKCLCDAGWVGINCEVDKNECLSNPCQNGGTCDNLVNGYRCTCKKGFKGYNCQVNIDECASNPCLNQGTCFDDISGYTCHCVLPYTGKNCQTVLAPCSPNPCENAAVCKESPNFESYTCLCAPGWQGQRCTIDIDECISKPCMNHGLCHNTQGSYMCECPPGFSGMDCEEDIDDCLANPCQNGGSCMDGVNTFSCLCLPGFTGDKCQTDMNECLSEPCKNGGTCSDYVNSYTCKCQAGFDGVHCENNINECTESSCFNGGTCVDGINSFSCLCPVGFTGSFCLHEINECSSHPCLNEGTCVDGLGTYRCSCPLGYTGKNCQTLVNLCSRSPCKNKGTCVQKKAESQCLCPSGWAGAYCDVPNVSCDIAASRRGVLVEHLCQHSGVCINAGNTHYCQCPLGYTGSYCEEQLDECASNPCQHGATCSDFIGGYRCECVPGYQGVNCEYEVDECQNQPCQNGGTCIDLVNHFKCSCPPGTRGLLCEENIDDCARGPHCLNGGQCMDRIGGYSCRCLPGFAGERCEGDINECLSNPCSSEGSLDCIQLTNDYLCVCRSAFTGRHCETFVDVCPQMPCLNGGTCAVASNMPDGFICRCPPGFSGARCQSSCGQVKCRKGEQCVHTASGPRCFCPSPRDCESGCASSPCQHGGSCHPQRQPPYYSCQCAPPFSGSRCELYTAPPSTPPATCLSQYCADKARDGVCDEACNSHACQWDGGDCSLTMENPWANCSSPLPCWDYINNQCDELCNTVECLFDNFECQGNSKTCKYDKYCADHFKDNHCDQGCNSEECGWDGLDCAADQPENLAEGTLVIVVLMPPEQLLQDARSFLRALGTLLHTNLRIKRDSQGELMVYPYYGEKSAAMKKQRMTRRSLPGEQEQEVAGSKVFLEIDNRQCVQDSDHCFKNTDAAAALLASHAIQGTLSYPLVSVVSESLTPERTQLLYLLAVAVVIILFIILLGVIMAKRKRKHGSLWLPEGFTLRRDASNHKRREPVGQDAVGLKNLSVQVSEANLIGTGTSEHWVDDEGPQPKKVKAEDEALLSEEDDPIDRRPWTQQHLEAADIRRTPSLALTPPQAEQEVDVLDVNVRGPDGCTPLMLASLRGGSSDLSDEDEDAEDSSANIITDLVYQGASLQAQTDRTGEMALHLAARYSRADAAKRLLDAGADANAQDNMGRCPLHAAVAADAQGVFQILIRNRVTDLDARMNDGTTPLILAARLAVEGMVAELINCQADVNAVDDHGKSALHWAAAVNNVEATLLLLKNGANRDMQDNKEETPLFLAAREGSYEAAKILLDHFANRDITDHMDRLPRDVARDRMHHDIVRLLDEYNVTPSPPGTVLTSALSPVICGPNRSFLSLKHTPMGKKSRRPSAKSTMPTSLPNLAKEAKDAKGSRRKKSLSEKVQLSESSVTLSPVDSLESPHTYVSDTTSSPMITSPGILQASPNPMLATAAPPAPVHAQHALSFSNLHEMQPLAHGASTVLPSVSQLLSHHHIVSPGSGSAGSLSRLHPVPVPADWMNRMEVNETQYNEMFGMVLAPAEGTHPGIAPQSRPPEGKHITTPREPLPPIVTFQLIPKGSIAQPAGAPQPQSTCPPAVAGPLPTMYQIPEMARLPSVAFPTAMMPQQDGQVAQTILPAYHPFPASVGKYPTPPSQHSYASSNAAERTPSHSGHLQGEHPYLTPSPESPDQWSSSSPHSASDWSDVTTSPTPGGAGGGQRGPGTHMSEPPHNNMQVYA
Pro-neuregulin-1, membrane-bound isoform (Homo sapiens), sequence (Q02297 whole entry, looked up, the tested form may be a part, canonical isoform): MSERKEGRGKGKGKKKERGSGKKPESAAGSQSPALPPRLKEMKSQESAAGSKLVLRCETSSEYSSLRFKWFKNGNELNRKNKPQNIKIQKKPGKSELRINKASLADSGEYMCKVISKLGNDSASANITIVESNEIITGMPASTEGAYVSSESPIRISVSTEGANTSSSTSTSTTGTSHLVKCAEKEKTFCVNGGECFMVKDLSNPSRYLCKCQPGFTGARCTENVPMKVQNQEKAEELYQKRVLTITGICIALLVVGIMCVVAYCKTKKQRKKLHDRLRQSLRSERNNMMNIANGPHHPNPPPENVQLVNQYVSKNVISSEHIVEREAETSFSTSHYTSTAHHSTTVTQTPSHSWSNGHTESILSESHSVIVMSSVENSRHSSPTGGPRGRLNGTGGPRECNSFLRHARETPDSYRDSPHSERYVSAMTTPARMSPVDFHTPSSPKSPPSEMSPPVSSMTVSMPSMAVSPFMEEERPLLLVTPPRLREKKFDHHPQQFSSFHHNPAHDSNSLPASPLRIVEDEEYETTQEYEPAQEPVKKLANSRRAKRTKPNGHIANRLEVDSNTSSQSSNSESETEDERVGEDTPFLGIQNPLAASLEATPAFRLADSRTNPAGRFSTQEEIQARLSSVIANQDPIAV
Torsin-1A-interacting protein 2 (Homo sapiens), sequence (Q8NFQ8 whole entry, looked up): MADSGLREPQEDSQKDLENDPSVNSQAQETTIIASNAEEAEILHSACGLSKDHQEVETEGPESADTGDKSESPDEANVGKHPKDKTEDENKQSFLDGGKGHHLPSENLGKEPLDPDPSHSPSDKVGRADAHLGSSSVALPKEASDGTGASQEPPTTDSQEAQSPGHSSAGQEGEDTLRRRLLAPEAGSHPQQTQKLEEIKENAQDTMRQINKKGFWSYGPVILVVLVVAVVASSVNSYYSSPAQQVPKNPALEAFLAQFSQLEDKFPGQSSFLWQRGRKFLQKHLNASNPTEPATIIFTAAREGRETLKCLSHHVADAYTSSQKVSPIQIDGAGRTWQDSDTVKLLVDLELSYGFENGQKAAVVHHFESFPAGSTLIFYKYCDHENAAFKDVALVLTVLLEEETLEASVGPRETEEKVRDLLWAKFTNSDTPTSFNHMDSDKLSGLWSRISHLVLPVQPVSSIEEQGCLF

On to `C=CCNC(=O)[C@H]1[C@@H]2C(=O)O[C@@H](c3ccccc3)[C@@H](c3ccccc3)N2[C@@H](c2ccc(OCCO)cc2)[C@]12C(=O)Nc1ccc(C#CCCO)cc12`, for which the composite z-score in assay [1] was 0.268; in assay [2] it was 1.14; in assay [3], -0.0901; in assay [4] it was -0.168; in [5], -0.23; in assay [6] it was 1.08. For the same compound, the composite z-score in [7] is 1.15; in [9] it was 0.219; in assay [10], -0.0994; in assay [11], 1.57; in assay [15], 2.42; in assay [17], -0.148. The composite z-score is 0.292 in assay [18], 0.73 in assay [19] and -0.087 in assay [20]. The z-score is -4.1 (inactive) in [8]; 0.443 (inactive) in assay [12]; -1.91 (inactive) in [13]; 2.38 (inactive) in assay [14]; 2.71 (inactive) in assay [16].
Take `CCCNC(=O)[C@@]1(Sc2ccc(C)cc2)CC(=O)N(Cc2cc(C(F)(F)F)cc(C(F)(F)F)c2)[C@@H]1c1ccc(CO)cc1I`: the composite z-score in assay [1] is 0.71; in assay [2], 0.273; in [3] it was -0.0775; in [4] it was -0.84; in assay [5], -0.472; in assay [6], 1.16. Moreover, the composite z-score is 0.242 in assay [7]; 0.267 in assay [9]; -0.0237 in [10]; 0.491 in [11]; 1.03 in assay [15]; 0.024 in [17]. Besides, the composite z-score was -1.35 in assay [18], -0.168 in assay [19] and -0.118 in assay [20]. The z-score is -1.25 (inactive) in [8]; -5.07 (inactive) in assay [12]; -5.46 (inactive) in assay [13]; -0.894 (inactive) in [14]; 3.43 (inactive) in assay [16].
Take `C=CCN1C(=O)[C@@]2(O[C@@H](CCn3cc(CCO)nn3)[C@H]([Si](C)(C)c3ccc(OC)cc3)[C@H]2C)c2cc(NC(=O)c3ccc(OC)cc3)ccc21`: the composite z-score in [1] is -0.0186; in assay [2], 0.463; in assay [3], -0.0493; in [4], 0.051; in assay [5], 0.0039; in [6] it was 0.457. Moreover, the composite z-score in [7] is 0.672; in [9] it was 0.309; in assay [10], -0.0994; in [11] it was 1.49; in assay [15], 0.674; in [17], -0.0985. The composite z-score in assay [18] was 1.04; in [19], 0.742; in assay [20] it was -0.0895. In addition, the z-score is -2.22 (inactive) in [8]; -0.0986 (inactive) in assay [12]; -1.27 (inactive) in assay [13]; -0.738 (inactive) in assay [14]; 1.31 (inactive) in assay [16].
For the compound `COCCCNC(=O)[C@@]1(Cc2ccccc2)N=C(c2ccc(OCCCO)cc2)O[C@H]1c1ccccc1N=[N+]=[N-]`, the composite z-score in assay [1] worked out at 1.38; in assay [2], 0.768; in assay [3], 0.269; in [4] it was 0.727; in assay [5] it was 1.14; in [6], 0.276. Besides, the composite z-score was 1.13 in assay [7]; 0.836 in assay [9]; -0.121 in assay [10]; 0.85 in assay [11]; 2.47 in assay [15]; 0.612 in assay [17]. The results for the composite z-score in [18], in assay [19] and in [20] were 1.89, 0.773 and 0.247, respectively. In addition, the z-score is -1.37 (inactive) in assay [8]; 0.448 (inactive) in [12]; -0.051 (inactive) in [13]; 2.71 (inactive) in assay [14]; 1.59 (inactive) in [16].
`COc1ccc(C#Cc2ccc3c(c2)[C@]2(C(=O)N3)[C@H](c3ccc(O)cc3)N3[C@H](c4ccccc4)[C@H](c4ccccc4)OC(=O)[C@H]3[C@@H]2C(=O)N2CCN(c3ncccn3)CC2)cc1`: the composite z-score is 0.286 in assay [1]; 1.31 in assay [2]; -0.0625 in assay [3]; 0.0869 in assay [4]; 1.19 in [5]; 1.64 in [6]. For the same compound, the composite z-score in assay [7] is 0.892; in assay [9] it was 0.252; in assay [10], 0.186; in assay [11] it was 1.18; in [15], 2.01; in [17], 0.0708. Further, the composite z-score is -0.0098 in assay [18], 0.536 in assay [19] and -0.0854 in assay [20]. The z-score is -0.36 (inactive) in [8]; 0.478 (inactive) in assay [12]; -1.84 (inactive) in [13]; 2.15 (inactive) in assay [14]; 1.99 (inactive) in assay [16].
